# The panel holds about 83,000 compounds, 20% with a hit somewhere; the sample as a whole holds those more often.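 Each cell line was grown in a 96-well plate and treated with one concentration of compound for 48 hours. Values below 10 were considered active.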 Activity calls are given as the source filed them.
# Test system: SNB-19 CNS
# Assay: NCI-60 one-dose screen, 48 h (100 = growth as untreated, 0 = no growth, -100 = all killed)
# Details: 10 µM unless noted
# Protocol: Growth inhibition of the SNB-19 human tumor cell line is measured as a screen for anti-cancer activity. Cells are grown in 96 well plates and exposed to the test compound for 48 hours. Compounds are tested at a single concentration, which is 10^-5 M for most compounds. The reported endpoint is percent growth (GI% or GIPRCNT), where numbers from 0 - 100% represent growth inhibition, and numbers from -100% - 0 represent cell death. For example, a value of 40 represents 60% growth inhibition. A value of 0 means no net growth occurred over the course of the experiment. A value of -40 indicates 40% of cells at the beginning of the experiment died by the end of the experiment. A value of -100 means all cells are dead at the end of the experiment.
# NCI-60 Human Tumor Cell Lines Screen was performed using the standard one-dose NCI protocol, which is described in more detail at https://dtp.cancer.gov/discovery_development/nci-60/default.htm.
# Compounds with GIPRCNT values below 10 were considered active. Activity score was based on GIPRCNT using the following formula: […]
# Score is 0 for GIPRCNT values of 100 or above, 50 for GIPRCNT values of 0, and 100 for GIPRCNT values of -100.
row,Structure (SMILES),growth
1,Nc1ncnc2c1c(-c1ccc(Oc3ccccc3)cc1)nn2CC1SSCC1O (stereo not given),45.5% (inactive)
2,CCc1cccc(Sc2cc(C(=O)N3Cc4ccc(OCCN(C)C)cc4C3)ccc2O)c1,71.2% (inactive)
3,COC(=O)C1=C(C)NC(C)=C(C(=O)OCC(C)C)C1c1ccccc1[N+](=O)[O-] (stereo not given),82.4% (inactive)
4,CC(C)C[C@@H](C(=O)N[C@H](C(=O)OC1CCCC1)c1ccccc1)[C@H](O)C(=O)NO,76.2% (inactive)
5,Cn1cc(-c2csc(-c3cn(C)c4ccc(Br)cc34)n2)c2cnccc21,-86.9% (active)
6,CCCn1c(=S)sc2c1nc(C)n1c(Nc3ccccc3)nnc21,70.8% (inactive)
7,COc1ccc(C2=CN3CC=CCC3CC2=O)cc1 (stereo not given),107% (inactive)
8,Cc1nn(-c2ccccc2)c(N2CCCCC2)c1/C=N/NC(=O)Cn1c(=O)sc2ccccc21,70.9% (inactive)
9,CCOC(=O)C1=C(c2ccccc2)N=c2s/c(=C/c3ccc(Br)cc3)c(=O)n2C1c1ccc(O)cc1 (stereo not given),86.7% (inactive)
10,COC(=O)c1c2c(n3ccc(C)cc13)C(=O)c1ccccc1C2=O,78.3% (inactive)
11,NNC(=S)N/N=C/c1ccccn1,48.3% (inactive)
12,COc1ccccc1-n1c(-c2cc(O)ccc2C)cn2c3c(=O)[nH]c(=O)n(C)c3nc12,82.1% (inactive)
13,COc1ccc(-c2nnc(SCC(=O)Nc3ccc(/C(C)=N\O)cc3)n2-c2ccccc2)cc1OC,75.8% (inactive)
14,CCNC(=O)Oc1ccc(/C(=C(/C)Cc2ccc(OC)cc2)c2ccc(OCCN3CCCCCC3)cc2)cc1,82.7% (inactive)
15,CCCCCCCCCCCCCCCCOC(=O)c1c(C)[nH]c(/C=C2\N=C(c3ccc[nH]3)C=C2OC)c1C,84.6% (inactive)
16,Cn1cc(-c2nonc2-c2c[nH]c3ccc(F)cc23)c2cc(Br)ccc21,58% (inactive)
17,CC(C)c1ccc(C(=O)Nc2sc3cc(O)ccc3c2C#N)cc1,36% (inactive)
18,Cn1cc(-c2csc(-c3cn(C(=O)OC(C)(C)C)c4ccccc34)n2)c2ccnc(Cl)c21,89.1% (inactive)
19,COc1cc2ncnc(Nc3ccc(F)c(Cl)c3)c2cc1OCC(=O)N1CCN(c2ccc(F)cc2)CC1,83.6% (inactive)
20,C[C@H]1[C@H](C)CC[C@]2(C(=O)O)CC[C@]3(C)C(=CC[C@@H]4[C@@]5(C)C[C@@H](Cc6cn([C@@H]7O[C@H](CO)[C@@H](O)[C@H](O)[C@H]7O)nn6)[C@H](O)C(C)(C)[C@@H]5CC[C@]43C)[C@H]12,98.8% (inactive)

row,Structure (SMILES),growth
1,N#CC(C#N)N=Nc1ccc(Cl)cc1Cl,102% (inactive)
2,CC(=O)N/C(=C1/OC(C(O)C(O)C(O)CO)CN1C)[P+](c1ccccc1)(c1ccccc1)c1ccccc1 (stereo not given),91.2% (inactive)
3,CN1CCN(Cc2ccc(NC(=O)c3cncc(C#Cc4cncc5[nH]ncc45)c3)cc2C(F)(F)F)CC1,45.5% (inactive)
4,COC(=O)c1nc(-c2ccccc2)oc1S(=O)(=O)N1CCC(C(N)=O)CC1,93.3% (inactive)
5,COP(=O)(OC)c1nnn(-c2cccc([N+](=O)[O-])c2)c1C,105% (inactive)
6,Nc1c(C(=O)Nc2ccccn2)sc2nc3c(cc12)C(O)CCC3 (stereo not given),20.9% (inactive)
7,Clc1ccc(-c2cn3ccsc3n2)c(Cl)c1Cl,105% (inactive)
8,Cc1cc(C)cc(Nc2ccc([N+](=O)[O-])c(NCCN3CCOCC3)n2)c1,43.9% (inactive)
9,Cc1ccc2nc(Cl)c(Cn3nnnc3SCc3ccccc3)cc2c1,98.8% (inactive)
10,CN1CCN(Cc2cc(NC(=O)c3cccc(C#Cc4cccc5[nH]nc(N)c45)c3)cc(C(F)(F)F)c2)CC1,52.1% (inactive)
11,CC(O)c1ncc(/C=C2\SC(=S)N(Cc3ccccc3)C2=O)s1 (stereo not given),106% (inactive)
12,CCOC(=O)c1c(-c2ccc(Cl)cc2)c(C#N)c2c(C#N)c(N)nn2c1N,74.7% (inactive)
13,Cn1cc(-c2nc(-c3c[nH]c4ccncc34)cs2)c2cc(Br)ccc21,-76% (active)
14,C=C1C(=O)O[C@H]2[C@H]1CC/C(COC(=O)c1cc3cc(F)ccc3[nH]1)=C\CC[C@@]1(C)O[C@@H]21,-10.2% (active)
15,C=CC1(C)C(O[Si](C)(C)C(C)(C)C)CC2C3OC(=O)NC31c1cccc3c1[C@H](C(=O)N3C)C2(C)C (stereo not given in full),78.7% (inactive)
16,O=C1NC(=C(Cl)Cl)/C(=N/S(=O)(=O)NCCc2c[nH]c3ccccc23)N1,53.9% (inactive)
17,CC(C)(C)c1cc(C=Nc2cccc(C(F)(F)F)c2)c(O)c(C(C)(C)C)c1,93.9% (inactive)
18,COc1cccc2c(N=NC(=O)c3ccc(S(N)(=O)=O)cc3)c(O)[nH]c12,97.1% (inactive)
19,N#C/C(=C\c1ccc(Br)cc1)c1cc2ccccc2[nH]1,94.5% (inactive)
20,CC1=C(C(=O)n2c3ccccc3c3ccccc32)C(c2cccc([N+](=O)[O-])c2)C(C(=O)n2c3ccccc3c3ccccc32)=C(C)N1,95.6% (inactive)

# Reference: PubChem BioAssay (NCI)
